In the library only some 7.3% were active in any assay of this set; here they are far more common.
FMDV inh = foot and mouth disease virus antiviral activity; FMDV antiviral cell-based qHTS; 410,000 compounds, 1.2% hits; Potency, µM (series often up to 57.9 µM), most hits filed as inhibitors; calls by dose curve; tested in HEK293T cells; further: read-out not given here; nearly all actives have a fitted effect of over 45% in size
Vaccinia mCherry = vaccinia inhibition (mCherry reporter) | 310,000 compounds, 0.63% hits | Vaccinia virus mCherry reporter infection, fluorescence | AID 720579 | Potency, µM (series often up to 36.5 µM), actives largely listed as inhibitors; calls by dose curve; tested in A549 cells; further: nearly all actives have a fitted effect of over 35% in size
VACV Venus inh = inhibitors of vaccinia virus (Venus reporter); AID 720580; Potency, µM (series often up to 36.5 µM), hits mostly inhibitors; Vaccinia virus Venus reporter expression, fluorescence; 330,000 compounds, 0.46% hits; calls by dose curve; tested in A549 cells; further: nearly all actives have a fitted effect of over 30% in size
HCMV inh = inhibitors of human cytomegalovirus. HFF cells, HCMV-luciferase reporter, 72 h; stronger effect = lower value. activity change, negative = inhibition, % at 57.5 µM. 410,000 compounds, 4.5% hits. AID 1259415; in the data active means activity change below about -60%; inconclusive means no clear call, values can overlap the other calls; inactive means above about -39%
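Human foreskin fibroblasts infected with luciferase-reporter HCMV at MOI 1 PFU/cell, compounds at two doses. Luciferase measured 72 h post infection; normalized to buffer-only basal and Salinomycin (10uM) controls.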
HCV inh = blocks hepatitis C virus. Potency, µM (titrated, usually from 41.8 µM), hits mostly inhibitors. Huh7.5.1 HCVcc-Cre infection, luciferase reporter, 44 h. 340,000 compounds, 3.4% hits; active means well fitted inhibition curve with a large enough effect; inconclusive means small, poorly fitted or top-dose-only effect, or another doubt; inactive means no such curve, though single readings can be large or run the other way
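Cells seeded at 1,000/well and cultured 4 h, then compounds added followed by HCVcc-Cre virus (~0.5 moi). After 44 h further culture, luciferase substrate was added, plates held 15 min at room temperature, and luminescence read for 15 sec.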
Each line names hits and unclear results; the compound was inactive in the other large screens; ! = a repeat was not active.

CCCCNc1c(-c2ccc(OC)c(SC3CCCCC3)c2)nc2ccc(C)cn12	FMDV inh 22.4µM, Vaccinia mCherry 10µM, VACV Venus inh 11.2µM, HCMV inh -100.7!, HCV inh inconclusive
Cc1nn(C)cc1NC(=O)CCSc1nc(-c2ccco2)cc(C(F)(F)F)n1	HCMV inh inconclusive, HCV inh 11µM (no result: Vaccinia mCherry)
OC(COCc1ccccc1)CN1CCCC1 (configuration not stated)	none
O=C(NCc1ccccc1Cl)c1ccc(S(=O)(=O)N2CCCC2)cc1	none
Cc1cc(Nc2ccccc2Cl)c2ccccc2n1	FMDV inh inconclusive, HCMV inh -73, HCV inh inconclusive
COc1cc(Cl)c(C)cc1NC(=O)CSc1cc(-c2ccccc2)nc(C)n1	none (no result: HCV inh)
CN1CCC(N(C)S(=O)(=O)c2ccc(NC(=O)COc3ccc(Cl)cc3)cc2)CC1	HCV inh 13µM (no result: Vaccinia mCherry, VACV Venus inh)
CC(C)CC(=O)NC(NC(=S)Nc1cccc2cccnc12)C(Cl)(Cl)Cl (configuration not stated)	VACV Venus inh inconclusive, HCMV inh inconclusive, HCV inh inconclusive (no result: Vaccinia mCherry)
COc1ccc(N=NC2=C(O)CC(C)(C)CC2=O)cc1	none
O=C(NCCCN1CCOCC1)c1ccc(-n2nc(C(F)(F)F)cc2-c2cccs2)cc1	FMDV inh inconclusive, Vaccinia mCherry inconclusive, VACV Venus inh inconclusive, HCMV inh -67.2, HCV inh inconclusive
CC1CC2(CCCC2)Nc2ccc(F)cc21 (configuration not stated)	HCMV inh inconclusive (no result: Vaccinia mCherry, VACV Venus inh)
S=C1Cc2ccccc2N1	FMDV inh 32µM, HCMV inh -83, HCV inh inconclusive (no result: Vaccinia mCherry, VACV Venus inh)
COCCCNC(=O)C1CCCN(c2nn3cc(-c4ccc(C)cc4)nc3s2)C1 (configuration not stated)	none (no result: HCV inh)
O=C1/C(=C/c2ccccc2)CCc2ccc(Cl)nc21	FMDV inh 35µM, HCMV inh -63, HCV inh inconclusive
Cc1cccc2sc(NC(=O)C3CCN(C(=O)c4ccco4)CC3)nc12	HCV inh 11.2µM
CSCCNCc1c(C(=O)N2CCOCC2)nc2c(C)cccn12	none
COc1cccc(C(=O)N2CCCCC2CCN2CCCCC2)c1 (configuration not stated)	none (no result: HCV inh)
CCOCCCNC(=O)c1cc(=O)n(Cc2cccc(C)c2)c2ccccc12	HCMV inh -61.6
COC(=O)Cn1cnc2c(Cl)nc(F)nc21	FMDV inh inconclusive, HCV inh 5.62µM
Cc1cc(NC(=O)CCN2C(=O)C3C4C=CC(C4)C3C2=O)ccc1Br (configuration not stated)	HCMV inh -68
NNC(=O)c1cccc(COc2ccc3c(c2)CCC3)c1	FMDV inh 12.6µM
C[C@@H]1NC(=O)/C(=C\c2ccccc2Br)NC1=O	HCMV inh -101.6
CSc1nc(C2CC2)cc(-c2cccs2)c1C#N	HCMV inh -102, HCV inh 11µM (no result: FMDV inh)
COCC(=O)Nc1cc(C(=O)N2CCCCC2c2nccs2)c2c(c1)nc(-c1ccncc1)n2C (configuration not stated)	none (no result: HCMV inh, HCV inh)
O=C(Cc1nc2ccccc2[nH]1)N/N=C/c1ccccc1	none (no result: Vaccinia mCherry, VACV Venus inh)
COCCN(Cc1ccccc1)C(=O)c1cccc(S(=O)(=O)N2CCCc3ccccc32)c1	HCMV inh inconclusive, HCV inh 10µM (no result: Vaccinia mCherry, VACV Venus inh)
CCOc1ccc(N(CC(=O)NC2CC3CCC2C3)S(=O)(=O)c2ccc(C)cc2)cc1 (configuration not stated)	HCV inh 6.3µM (no result: Vaccinia mCherry, VACV Venus inh)
Clc1ccc(OCCCCCN2CCCC2)c(Br)c1	HCMV inh inconclusive, HCV inh 10µM
O=C(Cn1cc(S(=O)(=O)Cc2ccc(F)cc2)c2ccccc21)NCCc1ccccc1	HCMV inh inconclusive (no result: HCV inh)
CC1(C)Cc2c(C#N)c(N3CCN(C(=O)c4ccco4)CC3)nc(Cc3ccccc3)c2CO1	FMDV inh 40µM
CS(=O)(=O)c1ncc(Cl)c(C(=O)Nc2ccc(OC(F)F)cc2)n1	FMDV inh 20µM, Vaccinia mCherry inconclusive, VACV Venus inh inconclusive, HCV inh inconclusive (no result: HCMV inh)
CSc1ccc(C2Nc3ccccc3-c3cc(C)nn32)cc1 (configuration not stated)	HCV inh 10µM (no result: Vaccinia mCherry, VACV Venus inh)
[O-]C(=C(C(=S)Nc1cccc2ccccc12)[n+]1cccc(CO)c1)c1ccc(Cl)s1	HCV inh 7.94µM
O=C(NCCN1CCCC1)[C@@H]1[C@@H](CO)[C@@H]2Cn3c(cccc3=O)[C@@H]2N1C(=O)c1ccccc1	none (no result: FMDV inh, Vaccinia mCherry, VACV Venus inh, HCV inh)
Cc1nc(C2CCC3C4CCC5=CC(=O)CC[C@]5(C)C4CC[C@]23C)cs1 (some centres not stated)	HCMV inh -91.2 (no result: FMDV inh, Vaccinia mCherry, VACV Venus inh, HCV inh)
O=C1CCN(Cc2ccccc2)CCN1CCO	HCMV inh inconclusive
CCOc1ccccc1C1NC(c2ccc3c(c2)OCO3)=CC(c2ccccc2O)N1 (configuration not stated)	none (no result: FMDV inh, HCMV inh, HCV inh)
C[C@]12CCC(=O)C=C1CCC1C2CC[C@@]2(C)C1CC[C@]2(C)O (some centres not stated)	none
Cc1cc(NC(=O)CCC(=O)N(Cc2ccco2)C(C(=O)NC2CCCC2)c2ccccc2)no1 (configuration not stated)	none
CN1CCN(c2oc(-c3ccc(OCc4ccc(Cl)cc4)cc3)nc2C#N)CC1	none (no result: FMDV inh, HCMV inh, HCV inh)
COc1ccc(OCCNC(=O)c2cccc(Oc3ccc(C(F)(F)F)cc3[N+](=O)[O-])c2)cc1	FMDV inh inconclusive, HCMV inh -66, HCV inh inconclusive
O=S(=O)(NCCc1cn2ccsc2n1)c1ccc(Cl)cc1	none (no result: HCV inh)
O=[N+]([O-])c1cc2ccccc2c(O)c1O	Vaccinia mCherry inconclusive, HCMV inh -100.3 (no result: HCV inh)
CCOc1ccccc1C(=O)Nc1ccc2nc(N(CC)CC)cc(C)c2c1	none (no result: HCV inh)
CCCOc1cccc(C(=O)NC(=S)Nc2cccc(C(F)(F)F)c2)c1	HCMV inh inconclusive (no result: FMDV inh)
CC(C)NCCCOc1ccc(Cl)cc1Br	FMDV inh inconclusive
CCC(=O)Nc1cccc2cccnc12	none (no result: Vaccinia mCherry, VACV Venus inh)
COC(=O)C1=C(O)C(C(=O)OC)C(c2ccc(C)cc2)C(C#N)(C#N)C1c1ccc(C)cc1 (configuration not stated)	HCMV inh -96, HCV inh inconclusive (no result: Vaccinia mCherry, VACV Venus inh)
Cc1ccc(C(=O)N/C(=C\c2ccc(-c3ccccc3[N+](=O)[O-])o2)C(=O)NCCCN2CCOCC2)cc1	Vaccinia mCherry inconclusive, HCV inh 25µM
Cc1nc(SCC(=O)Nc2nc3ccccc3s2)c(C#N)c(C)c1C	FMDV inh 0.1µM, HCMV inh -94, HCV inh inconclusive (no result: Vaccinia mCherry, VACV Venus inh)

Screening data deposited in PubChem by National Center for Advancing Translational Sciences (NCATS).
